Data taken from PubChem BioAssay (NCI).
The panel holds about 83,000 compounds, 20% with a hit somewhere; the sample as a whole holds those more often.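 Percent growth is the endpoint: 0 to 100 indicates growth inhibition (40 means 60% inhibition), 0 means no net growth, and negative values indicate cell death.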 Unmarked numbers belong to inactive results. The source made the active and inactive calls. How the source made its calls: active means growth percent below 10; inactive means the rest. *1 amine or outer side, *2 acyl side, *3 side chain or, on linkers, in order; H or OH if unused. Where a SMILES comes first, the peptide text is derived from it. [ ]: non-standard residue; d: D form. The star is where a group is joined. X5 = CCC(=O)CC1CC(C)CC(C(=O)[*:2])N1[*:1]; X4 = CCCCCCCCC(C)C(=O)*; Aib = CC(C)(N)C(=O)O; X6 = CC(CN(C)CCO)N*

What was measured:
Assay in all cases: NCI-60 one-dose screen, 48 h (100 = growth as untreated, 0 = no growth, -100 = all killed)
[1] = system: DU-145 prostate; details: 10 µM unless noted
[2] = system: K-562 leukemia; details: 10 µM unless noted
[3] = system: MALME-3M melanoma; details: 10 µM unless noted
[4] = system: MDA-MB-231 breast; details: 10 µM unless noted
[5] = system: RXF 393 renal; details: 10 µM unless noted
[6] = system: SF-268 CNS; details: 10 µM unless noted
[7] = system: SF-295 CNS; details: 10 µM unless noted
[8] = system: SF-539 CNS; details: 10 µM unless noted
[9] = system: UACC-257 melanoma; details: 10 µM unless noted
[10] = system: HCT-15 colon; details: 10 µM unless noted
[11] = system: HT29 colon; details: 10 µM unless noted
[12] = system: SNB-75 CNS; details: 10 µM unless noted
[13] = system: SNB-19 CNS; details: 10 µM unless noted
[14] = system: U251 CNS; details: 10 µM unless noted
[15] = system: PC-3 prostate; details: 10 µM unless noted
[16] = system: SK-MEL-5 melanoma; details: 10 µM unless noted
[17] = system: UACC-62 melanoma; details: 10 µM unless noted
[18] = system: LOX IMVI melanoma; details: 10 µM
[19] = system: SK-MEL-28 melanoma; details: 10 µM unless noted
[20] = system: M14 melanoma; details: 10 µM unless noted

Row | Structure (SMILES) | growth [1] | growth [2] | growth [3] | growth [4] | growth [5] | growth [6] | growth [7] | growth [8] | growth [9] | growth [10] | growth [11] | growth [12] | growth [13] | growth [14] | growth [15] | growth [16] | growth [17] | growth [18] | growth [19] | growth [20]
1 | CCC(C)C(N)C(=O)NC(CC(N)=O)C(=O)NC(CC(C)C)C(=O)NC(CCCCN)C(=O)NC(C)C(=O)NC(CC(C)C)C(=O)NC(C)C(=O)NC(C)C(=O)NC(CC(C)C)C(=O)NC(C)C(=O)NC(CCCCN)C(=O)NC(CCCCN)C(=O)NC(C(=O)NC(CC(C)C)C(N)=O)C(C)CC (stereo not given) | 57.9% | 82.5% | 52.1% | 62.1% | 39.6% | 66.8% | 106% | 35.6% | 104% | 101% | 105% | 85.3% | 98.1% | 69.9% | 80.5% | 3.42% (active) | 9.79% (active) | 101% |  | 
2 | COc1cc(/C=C/C(=O)CC(=O)/C=C/c2ccc(O)c(OC)c2)ccc1O | 40.6% | 12.5% | 60.3% | 82.3% | 20.3% | 44.9% | 102% | 14.8% | 53.6% | 13.8% | -20.3% (active) | 7.11% (active) | 48.2% | 18.5% | 36.8% | 71% | 53.5% | 8.79% (active) |  | 
3 | CCCCCCCCC(C)C(=O)N1CCCC1C(=O)N1C(CC(=O)CC)CC(C)CC1C(=O)NC(C)C(=O)NC(C)(C)C(=O)NC(C)(C)C(=O)NC(C(=O)NC(C)C(=O)NC(C)(C)C(=O)NC(C)(C)C(=O)NC(C)CN(C)CCO)C(C)CC (stereo not given) (X4-P[X5]A[Aib][Aib]IA[Aib][Aib]-X6; configuration not given here) | -84.4% (active) | -52.1% (active) | 13.5% | -94.1% (active) | -56.5% (active) | -15.4% (active) | -26.2% (active) | -77% (active) | -72.1% (active) | -70.8% (active) | -84.2% (active) | -23.8% (active) | 1.03% (active) | -67.3% (active) | -7.35% (active) | -85.3% (active) | -66.1% (active) | -69.5% (active) |  | 
4 | CCN1/C(=C/C(C)=C/c2sc3ccc4ccccc4c3[n+]2CC)Sc2ccc3ccccc3c21 | -100% (active) | -23.7% (active) | -87% (active) | -82.5% (active) | -88.1% (active) | -91.1% (active) | -93% (active) | -98.1% (active) | -82.2% (active) | -81.8% (active) | -80.6% (active) | -94.3% (active) | -96.5% (active) | -94.1% (active) | -84% (active) | -97.6% (active) | -96.6% (active) | -73.9% (active) | -98.3% (active) | 
5 | Cn1c(-c2ccccc2)c(/C=C/C2=[N+](C)c3ccccc3C2(C)C)c2ccccc21 | 20.2% | 6.23% (active) | -6.21% (active) | 15.6% | 35.2% | 18% | 11.8% | 11.9% | -51.5% (active) | 38.9% | 0.701% (active) | 20.6% | 18.5% | 8.73% (active) | 8.69% (active) | -98.4% (active) | -3.73% (active) | 14.8% | 22.5% | 
6 | Cc1cc(C(=C2C=CC(=Nc3ccccc3)C=C2)c2ccc(Nc3ccccc3)cc2)ccc1N | -97.2% (active) | 14.1% | -63.6% (active) | -56% (active) | -93.7% (active) | -68.7% (active) | -71.9% (active) | -60.8% (active) | -91.6% (active) | -31.7% (active) | -75.4% (active) | -74.6% (active) | -55.4% (active) | -97.4% (active) | -60.4% (active) | -95.9% (active) | -65.6% (active) | -93.8% (active) | -82.3% (active) | 
7 | Cc1ccccc1N=C(N)Nc1ccccc1C (tested in a mixture with another compound) | 84.3% | 85.8% | 102% | 68.5% | 94.7% | 72.2% | 104% | 72.4% | 97.5% | 66.5% | 97.3% | 99.5% | 89.1% | 84% | 70.7% | 73.1% | 90.5% | 93% | 105% | 
8 | O=[N+]([O-])c1ccc(N2CCN(Cc3ccccc3)CC2)c2c1no[n+]2[O-] | 26.8% | -43.5% (active) | 13.5% | -3.1% (active) | -5.34% (active) | -1.56% (active) | 6.45% (active) | 0.0788% (active) | 55.9% | -52.8% (active) | -70.4% (active) | 68.4% | 37.3% | -47.8% (active) | -31.4% (active) | 38.1% | 4.15% (active) | -36.3% (active) | 77% | 
9 | COC1CC(C)C(OC)c2cc(O)cc(c2O)NC(=O)/C(C)=C/C=C\C(C)C(OC(N)=O)/C(C)=C\C(C)C1OC (stereo not given) | -29.7% (active) | -58.6% (active) | 32.1% | 32.4% | -20.5% (active) | 63.1% | -15.9% (active) | 6.34% (active) | 14.4% | 5.82% (active) | 5.88% (active) | 47.8% | 37.8% | 43.9% | 25.2% | -10.9% (active) | -27.6% (active) | 5.8% (active) |  | 
10 | CCOC(=O)C1(C)CCCC1N (stereo not given) | 108% | 101% | 101% | 97% | 104% | 92.4% | 105% | 103% | 113% | 108% | 116% | 86.3% | 93.6% | 110% | 104% | 98% | 91.6% |  | 109% | 
11 | O=C1C=CC(=O)c2c(O)c(CO)c(CO)c(O)c21 | 54.9% | 91.7% | 9.33% (active) | 89.6% | 98% | 111% | 95% | 104% | 94.4% | 37.8% | 60% | 55.9% | 103% | 105% | 25.6% | 73.8% | 93.3% | 73.5% |  | 
12 | Oc1ccc2ccccc2c1N=Nc1nccs1 | 20.5% | 10.4% | 29.2% | 28.8% | 47.3% | 1.32% (active) | 31.4% | 15.2% | 66% | 24% | 34.7% | 43.3% | 74.2% | 4.79% (active) | 35.4% | 74.7% | 0.0083% (active) | 5.25% (active) | 38.1% | 
13 | Oc1cc(Cl)ccc1Cc1ccc(Cl)cc1O | 90% | 37.2% | 32.9% | 59.7% | 73.8% | 65.2% | 32.3% | 56.3% | 58.7% | 52% | 102% | 76.8% | 66.1% | 52.7% | 43.5% | 11.7% | 32.2% | 50.6% | 89.3% | 
14 | Cc1cc2cccnc2c2ncccc12 | 20.7% | 14.3% | 49.3% | 44.2% | 13.3% | 15.9% | 28.5% | 13% | -1.02% (active) | 37% | 19.7% | 2.75% (active) | 34.1% | 17.2% | 47.3% | 3.03% (active) | 0.859% (active) | 14.8% | 32.2% | 
15 | Cc1cc(N/N=C/c2ccccn2)nc2ccccc12 | 18.2% | 9.21% (active) | 8.16% (active) | 42% | 8.96% (active) | 5.12% (active) |  | -37.8% (active) | -22.6% (active) |  | 20.3% | 30.8% | 24.6% | 4.92% (active) | 28.3% | -43.7% (active) | -46.5% (active) | 4.97% (active) | 18.1% | -39.7% (active)
16 | N=C(N)Sc1cccc[n+]1[O-] | 35.5% | 33.2% | 22.2% | 59.6% | 22.2% | 62.6% | 68.7% |  | 58% | 32.8% | 50.3% | 61.5% | 59% | 41.5% | 38.1% | 56.2% | 23.2% | -30.9% (active) | 26.1% | 18.4%
17 | Oc1ccc(Cl)cc1Cc1cc(Cl)ccc1O | 38.2% | 21.1% | 16.3% | 23.3% | 50.4% | 22.5% | 41.3% |  | 41.6% | 13.7% | 86.3% | 48.3% | 41.5% | 34.8% | 23.9% | 9.09% (active) |  | 42.9% | 35.6% | 25.2%
